Experimental data from PubChem BioAssay AID1159580 (chemical genetic matrix, 2015).
About 2,000 (36%) of roughly 5,500 compounds were called active. Another 18% or so got no clear call; they are omitted. This is one part of the list. Unmarked numbers belong to inactive results. Cut-off read from the data, not from the text of the source: active = normalized growth mostly below about 0.91 (no sharp cut-off); inconclusive = no clear call, values can overlap the other calls; inactive = mostly above about 0.92.

Assay: chemical genetic growth profiling, strain panel (AID 1159580);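 note: tested at 20 µM; growth read once vehicle control cultures reached saturation at 30 °C; 1 = growth at the plate median or of vehicle wells; lower values mean less growth of the strain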
Conditions: S. cerevisiae deletion strains, growth OD
[1] = locus YHR030C, strain SLT2, active compounds read low
[2] = locus YHR079C, strain IRE1, active compounds read low
[3] = locus YJL095W, strain BCK1, active compounds read low
[4] = locus YJR066W, strain TOR1, active compounds read low
[5] = locus YLR113W, strain HOG1, active compounds read low
[6] = locus YNL183C, strain NPR1, active compounds read low
[7] = locus YOR231W, strain MKK1, active compounds read low
[8] = locus YPL256C, strain CLN2, active compounds read low
[9] = locus YGR078C, strain PAC10, active compounds read low
[10] = locus YNL153C, strain GIM3, active compounds read low
[11] = locus YPL055C, strain LGE1, active compounds read low
[12] = locus YPL241C, strain CIN2, active compounds read low

O=C[C@H](O)[C@@H](O)[C@H](O)CO
normalized growth [1]: 1.04 | normalized growth [2]: 1.06 | normalized growth [3]: 1.06 | normalized growth [4]: 0.998 | normalized growth [5]: 1.07 | normalized growth [6]: 1.03 | normalized growth [7]: 1.09 | normalized growth [8]: 1.02

Clc1ccc2ocnc2c1
normalized growth (locus YAL013W, strain DEP1, active compounds read low): 1.01 | normalized growth (locus YBR229C, strain ROT2, active compounds read low): 1.01 | normalized growth (locus YDL101C, strain DUN1, active compounds read low): 1 | normalized growth (locus YDR150W, strain NUM1, active compounds read low): 0.95 | normalized growth (locus YEL061C, strain CIN8, active compounds read low): 1.01 | normalized growth [9]: 1 | normalized growth (locus YGR229C, strain SMI1, active compounds read low): 1.01 | normalized growth [1]: 1.05 | normalized growth (locus YHR087W, strain rtc3, active compounds read low): 0.996 | normalized growth (locus YJR043C, strain POL32, active compounds read low): 0.931 | normalized growth (locus YJR075W, strain HOC1, active compounds read low): 0.999 | normalized growth (locus YKL190W, strain CNB1, active compounds read low): 1.02 | normalized growth (locus YLR039C, strain RIC1, active compounds read low): 1.02 | normalized growth (locus YLR058C, strain SHM2 (second series), active compounds read low): 1 | normalized growth (locus YLR085C, strain ARP6, active compounds read low): 0.997 | normalized growth (locus YLR262C, strain YPT6, active compounds read low): 1.08 | normalized growth (locus YML094W, strain GIM5, active compounds read low): 0.999 | normalized growth (locus YMR219W, strain ESC1, active compounds read low): 1.01 | normalized growth (locus YMR263W, strain SAP30, active compounds read low): 1.01 | normalized growth (locus YNL128W, strain TEP1, active compounds read low): 1.02 | normalized growth [10]: 0.996 | normalized growth (locus YNL298W, strain CLA4 (second series), active compounds read low): 1.04 | normalized growth (locus YNL322C, strain KRE1, active compounds read low): 1.01 | normalized growth (locus YNR030W, strain Alg12, active compounds read low): 1 | normalized growth (locus YOL006C, strain TOP1, active compounds read low): 1.09 | normalized growth [11]: 0.906 | normalized growth [12]: 1.01 | normalized growth (locus YPR135W, strain CTF4, active compounds read low): 1.08

CC(C)NCC(O)COc1ccc(CCOCC2CC2)cc1 (stereo not drawn)
normalized growth (locus YAL040C, strain CLN3, active compounds read low): 1.05 | normalized growth (locus YCL061C, strain MRC1 (second series), active compounds read low): 1 | normalized growth (locus YER002W, strain NOP16, active compounds read low): 1.03 | normalized growth [9]: 0.994 | normalized growth (locus YMR307W, strain GAS1, active compounds read low): 0.998 | normalized growth [10]: 1.01 | normalized growth (locus YNL175C, strain NOP13, active compounds read low): 1.02 | normalized growth (locus YNL197C, strain WHI3, active compounds read low): 1.03 | normalized growth (locus YNL224C, strain SQS1, active compounds read low): 1.01 | normalized growth (locus YOR083W, strain WHI5 (second series), active compounds read low): 1.05 | normalized growth [11]: 0.998 | normalized growth [12]: 1

O=C(Oc1cccc2cccnc12)c1ccccc1
normalized growth (locus YAL021C, strain ccr4, active compounds read low): 0.962 | normalized growth (locus YAL026C, strain drs2, active compounds read low): 0.921 | normalized growth (locus YAL030W, strain snc1, active compounds read low): 0.928 (active) | normalized growth (locus YBL061C, strain skt5, active compounds read low): 0.951 | normalized growth (locus YBR009C, strain hhf1, active compounds read low): 0.956 | normalized growth (locus YBR023C, strain chs3, active compounds read low): 0.956 | normalized growth (locus YBR171W, strain sec66, active compounds read low): 0.917 | normalized growth (locus YBR231C, strain swc5, active compounds read low): 0.995 | normalized growth (locus YBR279W, strain paf1, active compounds read low): 0.957 | normalized growth (locus YCL011C, strain gbp2, active compounds read low): 0.959 | normalized growth (locus YCL016C, strain dcc1, active compounds read low): 0.952 | normalized growth (locus YCL061C, strain MRC1, active compounds read low): 0.967 | normalized growth (locus YCL069W, strain vba3, active compounds read low): 0.948 | normalized growth (locus YCR088W, strain abp1, active compounds read low): 0.936 | normalized growth (locus YDL005C, strain med2, active compounds read low): 0.962 | normalized growth (locus YDL040C, strain nat1, active compounds read low): 0.951 | normalized growth (locus YDR001C, strain nth1, active compounds read low): 0.936 | normalized growth (locus YDR069C, strain doa4, active compounds read low): 0.953 | normalized growth (locus YDR137W, strain rgp1, active compounds read low): 0.688 (active) | normalized growth (locus YDR159W, strain sac3, active compounds read low): 0.971 | normalized growth (locus YDR195W, strain ref2): 1.12 | normalized growth (locus YDR297W, strain sur2, active compounds read low): 0.937 | normalized growth (locus YDR334W, strain swr1, active compounds read low): 0.921 | normalized growth (locus YDR335W, strain msn5, active compounds read low): 0.938 | normalized growth (locus YDR392W, strain spt3, active compounds read low): 0.601 (active) | normalized growth (locus YEL003W, strain gim4, active compounds read low): 0.94 | normalized growth (locus YEL037C, strain rad23, active compounds read low): 0.961 | normalized growth (locus YEL061C, strain CIN8 (second series), active compounds read low): 0.943 | normalized growth (locus YER015W, strain faa2, active compounds read low): 0.965 | normalized growth (locus YER016W, strain bim1, active compounds read low): 0.96 | normalized growth (locus YER111C, strain swi4, active compounds read low): 0.955 | normalized growth (locus YER155C, strain BEM2 (second series), active compounds read low): 0.89 | normalized growth (locus YFR010W, strain ubp6, active compounds read low): 0.951 | normalized growth (locus YGL167C, strain pmr1, active compounds read low): 0.927 | normalized growth (locus YGL173C, strain kem1, active compounds read low): 0.908 | normalized growth (locus YGL227W, strain vid30, active compounds read low): 0.939 | normalized growth (locus YGL240W, strain doc1, active compounds read low): 0.93 | normalized growth (locus YGL253W, strain hxk2, active compounds read low): 0.969 | normalized growth (locus YHR013C, strain ard1, active compounds read low): 0.623 (active) | normalized growth (locus YHR027C, strain rpn1, active compounds read low): 0.929 | normalized growth [1]: 0.955 | normalized growth [2]: 0.955 | normalized growth (locus YHR142W, strain chs7, active compounds read low): 0.897 | normalized growth (locus YJL092W, strain hpr5, active compounds read low): 0.972 | normalized growth (locus YJL095W, strain BCK1 (second series), active compounds read low): 0.955 | normalized growth [3]: 0.916 | normalized growth (locus YJL115W, strain asf1, active compounds read low): 0.951 | normalized growth (locus YJL129C, strain trk1, active compounds read low): 0.97 | normalized growth (locus YJL154C, strain vps35, active compounds read low): 0.939 | normalized growth (locus YJL164C, strain tpk1, active compounds read low): 0.957 | normalized growth (locus YJL166W, strain qcr8, active compounds read low): 0.955 | normalized growth (locus YJL187C, strain SWE1, active compounds read low): 0.951 | normalized growth [4]: 0.92 | normalized growth (locus YKL160W, strain elf1, active compounds read low): 0.935 | normalized growth (locus YKR026C, strain gcn3, active compounds read low): 0.951 | normalized growth (locus YKR091W, strain srl3, active compounds read low): 0.951 | normalized growth (locus YLL001W, strain dnm1, active compounds read low): 0.979 | normalized growth (locus YLL026W, active compounds read low): 0.925 (active) | normalized growth (locus YLL041C, strain sdh2, active compounds read low): 0.967 | normalized growth (locus YLR027C, strain aat2, active compounds read low): 0.95 | normalized growth [5]: 0.915 | normalized growth (locus YLR221C, strain rsa3, active compounds read low): 0.958 | normalized growth (locus YLR258W, strain gsy2, active compounds read low): 0.955 | normalized growth (locus YLR262C, strain YPT6 (second series), active compounds read low): 0.776 (active) | normalized growth (locus YLR320W, strain mms22, active compounds read low): 0.875 (active) | normalized growth (locus YLR342W, strain FKS1, active compounds read low): 0.962 | normalized growth (locus YLR357W, strain rsc2, active compounds read low): 0.992 | normalized growth (locus YLR370C, strain arc18, active compounds read low): 0.918 | normalized growth (locus YLR384C, strain iki3, active compounds read low): 0.952 | normalized growth (locus YML120C, strain ndi1, active compounds read low): 0.934 | normalized growth (locus YMR058W, strain fet3, active compounds read low): 0.897 (active) | normalized growth (locus YMR125W, strain sto1, active compounds read low): 0.961 | normalized growth (locus YMR129W, active compounds read low): 0.954 | normalized growth (locus YMR205C, strain PFK2, active compounds read low): 0.973 | normalized growth (locus YMR231W, strain pep5, active compounds read low): 0.969 | normalized growth (locus YNL071W, strain lat1, active compounds read low): 0.875 (active) | normalized growth [6]: 0.908 | normalized growth (locus YNL209W, strain ssb2, active compounds read low): 0.946 | normalized growth (locus YNL248C, strain rpa49, active compounds read low): 0.944 | normalized growth (locus YNL322C, strain KRE1 (second series), active compounds read low): 0.963 | normalized growth (locus YNR049C, strain mso1, active compounds read low): 0.944 | normalized growth (locus YOR001W, strain rrp6, active compounds read low): 0.95 | normalized growth (locus YOR070C, strain gyp1, active compounds read low): 0.0944 (active) | normalized growth (locus YOR080W, strain dia2, active compounds read low): 0.973 | normalized growth (locus YOR083W, strain WHI5, active compounds read low): 0.945 | normalized growth (locus YOR106W, strain vam3, active compounds read low): 0.905 | normalized growth [7]: 0.946 | normalized growth (locus YOR265W, strain rbl2, active compounds read low): 0.955 | normalized growth (locus YOR270C, strain vph1, active compounds read low): 0.414 (active) | normalized growth (locus YOR290C, strain snf2, active compounds read low): 0.945 | normalized growth (locus YPL051W, strain arl3, active compounds read low): 0.932 | normalized growth (locus YPL078C, strain atp4, active compounds read low): 0.878 (active) | normalized growth (locus YPL106C, strain sse1, active compounds read low): 0.732 (active) | normalized growth (locus YPL240C, strain hsp82, active compounds read low): 0.965 | normalized growth [8]: 0.961
